Drawing on PubChem BioAssay (NCI), this text covers growth for 10 compounds.

What all share (assay): NCI-60 one-dose screen, 48 h (100 = growth as untreated, 0 = no growth, -100 = all killed)
Experiment [1] relates to NCI-H226 lung. The following applies: 10 µM.
In experiment [2] the test system is HOP-62 NSCLC. The following applies: 10 µM.
Experiment [3] concerns NCI-H460 lung. The conditions noted are these: 10 µM.
Experiment [4] relates to A549/ATCC NSCLC. The following applies: 10 µM.
Experiment [5] deals with COLO 205 colon. The conditions noted are these: 10 µM.
The subject of experiment [6] is DU-145 prostate. The following applies: 10 µM.
In experiment [7] the test system is K-562 leukemia. The following applies: 10 µM.
Experiment [8] has as its system SF-539 CNS. The following applies: 10 µM.
Experiment [9] deals with M14 melanoma. The conditions noted are these: 10 µM.
The test system of experiment [10] is HCT-15 colon. The conditions noted are these: 10 µM.
In experiment [11] the test system is HT29 colon. The following applies: 10 µM.
Experiment [12] has as its system SNB-75 CNS. The following applies: 10 µM.
For experiment [13], the system named is SNB-19 CNS. The following applies: 10 µM.
In experiment [14] the test system is U251 CNS. The conditions noted are these: 10 µM.
The subject of experiment [15] is PC-3 prostate. The conditions noted are these: 10 µM.
The subject of experiment [16] is LOX IMVI melanoma. The following applies: 10 µM.
Experiment [17] relates to MOLT-4 leukemia. The following applies: 10 µM.
Experiment [18] has as its system RPMI-8226 leukemia. The following applies: 10 µM.
Experiment [19] concerns SK-OV-3 ovarian. The conditions noted are these: 10 µM.
Experiment [20] relates to MDA-MB-468 breast. The conditions noted are these: 10 µM unless noted.

Compounds without any hit were thinned out: in the full panel of roughly 83,000, 20% have a hit.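 Percent growth is the endpoint: 0 to 100 indicates growth inhibition (40 means 60% inhibition), 0 means no net growth, and negative values indicate cell death.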 Unmarked numbers belong to inactive results. Calls of active or inactive are those of the source. The calls were made as follows: active = growth percent below 10; inactive = the rest.

On to `Cn1cc(-c2nnc(N)nc2-c2c[nH]c3ccccc23)c2cc(Br)cnc21`, for which the growth in experiment [1] is 17.9%; in experiment [2] it was 50.6%; in [3], 42.3%; in [4], 55.1%; in experiment [5] it was 32.4%; in [6], 77%. Further, the growth in experiment [7] is 15.1%; in experiment [8] it was 50.2%; in experiment [9], 25.1%; in experiment [10] it was 25.4%; in [11] it was 35.6%; in [12], 34%. Moreover, the growth is 66.6% in experiment [13]; 45.5% in experiment [14]; 45.7% in [15]; -75.6% (active) in [16]; 2.48% (active) in experiment [17]; 26.6% in experiment [18]. Further, the values for the growth in [19] and in [20] were 60.6% and -3.61% (active), respectively.

Take `COc1cc(NCCCN(CC(C)C)CC(C)C)c2ncccc2c1`: the growth in experiment [20] was -27.1% (active).

`CCOC(=O)C1=C(N)N(c2ccc(C)cc2)C2=C(C(=O)CC(C)(C)C2)C1c1ccccc1Br` (stereo not drawn): the growth in experiment [1] was 84.9%; in experiment [2], 90.8%; in experiment [3] it was 53.5%; in experiment [4] it was 80.9%; in experiment [5], 62.7%; in experiment [6] it was 102%. Also, the growth in experiment [7] was 50.6%; in experiment [8] it was 104%; in experiment [9], 83%; in experiment [10], 58.4%; in experiment [11], 62.5%; in experiment [12], 87.2%. For the same compound, the growth in experiment [13] was 86.7%; in [14], 80.7%; in experiment [15] it was 32.4%; in experiment [16], 88.8%; in experiment [17], 29.1%; in [18], 35.5%. Also, the growth was 91.9% in experiment [19] and 77% in experiment [20].

In the case of `COc1ccc(NCc2cn(-c3ccc(C(=O)O)cc3)nc2-c2ccc(F)cc2)cc1C(F)(F)F`, the growth in experiment [1] was 66.3%; in [2], 66.3%; in experiment [3], 37.2%; in experiment [4], 35.8%; in [5] it was 71.2%; in experiment [6], 69.3%. Further, the growth in experiment [7] was 41.3%; in [8], 53.9%; in [9], 51.5%; in experiment [10] it was 43.7%; in experiment [11], 51%; in experiment [12], 79.1%. In addition, the growth in experiment [13] was 39.3%; in experiment [14], 29.5%; in experiment [15] it was 36.3%; in experiment [16], 43.8%; in experiment [17], 40.7%; in experiment [18] it was 37.6%. Moreover, the values for the growth in [19] and in experiment [20] were 112% and 65.1%, respectively.

Turning to `Cc1ccc2c(c1)C(=O)/C(=C/c1ccc([N+](=O)[O-])cc1)S2`, the growth is 52.2% in experiment [1]; 92% in experiment [2]; 92.5% in [3]; 99.6% in experiment [4]; 103% in experiment [5]; 104% in [6]. Besides, the growth in experiment [7] is 69.9%; in experiment [8] it was 96.6%; in experiment [9], 97.3%; in experiment [10], 96.2%; in experiment [11], 79.1%; in experiment [12], 81.3%. For the same compound, the growth in [13] was 92.4%; in experiment [14], 77.8%; in experiment [15] it was 94.5%; in experiment [16], 105%; in [17] it was 107%; in [18], 65.2%. The growth is 87.4% in [19] and 84% in [20].

`CCn1c(SCC(=O)Nc2ccc(-c3nc4ccccc4[nH]3)cc2)nc2ccccc2c1=O`: the growth in experiment [1] was -65.5% (active); in experiment [2], -80.4% (active); in [3] it was -56.2% (active); in experiment [4], -71.2% (active); in [5], -72.7% (active); in experiment [6], -50.3% (active). Besides, the growth is -11.3% (active) in experiment [7]; -87.3% (active) in experiment [8]; -87.9% (active) in experiment [9]; -50% (active) in experiment [10]; -64.9% (active) in experiment [11]; -94.2% (active) in experiment [12]. Also, the growth in [13] is -63.5% (active); in experiment [14], -74.9% (active); in experiment [15], -80.6% (active); in [16], -63% (active); in experiment [17], 3.3% (active); in [18], -11.4% (active). For the same compound, the growth in [19] was -70.5% (active); in experiment [20] it was -81% (active).

For `O=C(Nc1cccc(N=Cc2c(O)ccc3ccccc23)c1)c1ccccc1`, the growth in experiment [20] is 98.9%.

For `C1=C(c2ccccc2)c2ccccc2C1`, the growth in experiment [20] is 100%.

For `CC1(C)CC(=O)C2=C(C1)N(Cc1ccc(C(=O)O)cc1)C1=C(C(=O)CC(C)(C)C1)C2c1ccc(Cl)cc1`, the growth in [1] was 108%; in experiment [2], 101%; in experiment [3] it was 104%; in experiment [4] it was 99.3%; in [5] it was 121%; in [6], 113%. Besides, the growth in experiment [7] is 103%; in experiment [8], 110%; in experiment [9] it was 101%; in experiment [10] it was 98.4%; in [11] it was 112%; in experiment [12] it was 94.5%. Also, the growth was 112% in experiment [13]; 105% in experiment [14]; 109% in experiment [15]; 61.7% in experiment [16]; 92.9% in [17]; 113% in [18]. Besides, the growth is 101% in experiment [19] and 103% in [20].

Regarding `O=C(Nc1ccc(OCC(=O)c2ccc(Cl)cc2)cc1)Nc1ccc(Cl)c(C(F)(F)F)c1`, the growth in experiment [1] was 38%; in experiment [2] it was 47.6%; in experiment [3], 27.6%; in [4], 24.3%; in experiment [5] it was -49.4% (active); in experiment [6], 66.2%. Besides, the growth in experiment [7] was 65.3%; in experiment [8] it was 47.3%; in experiment [9] it was 33.9%; in experiment [10], 23.6%; in experiment [11] it was 33.6%; in [12] it was 51.5%. Besides, the growth is 21.3% in experiment [13]; 35.6% in [14]; 7.67% (active) in experiment [15]; -37.8% (active) in experiment [16]; 45.3% in experiment [17]; 12.2% in [18]. In addition, the growth in experiment [19] was 33%; in [20], 26%.
